According to the supplement of paper PMC12282887:
± gives the standard deviation of the averaged measurements.

Test system: E. coli BW25113 marRABp lux reporter
Assay: promoter activity interaction Z-score (Lux/OD deviation from empty-vector control); higher = stronger promoter induction by the compound
Procedure: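 E. coli BW25113 (wild type or ΔmarA/ΔsoxS/Δrob) carrying pTU175 luxCDABE promoter reporters was grown in LB in 384-well plates at 37°C with each of 94 compounds at 4 two-fold concentrations, in biological duplicates. Luminescence and OD600 were read every 30 min for 12 h and integrated as AUC over 8 h (0-8 h WT, 1-9 h mutants). Lux AUC was divided by OD AUC; the interaction score is the residual of a Huber robust fit of each promoter against the empty-vector control, then Z-transformed per promoter.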

SMILES | promoter activity interaction Z-score (8.6 µg/ml, genetic background: wild type) | promoter activity interaction Z-score (8.6 µg/ml, genetic background: ΔmarA) | promoter activity interaction Z-score (8.6 µg/ml, genetic background: Δrob) | promoter activity interaction Z-score (8.6 µg/ml, genetic background: ΔsoxS) | promoter activity interaction Z-score (17.1 µg/ml, genetic background: wild type) | promoter activity interaction Z-score (17.1 µg/ml, genetic background: ΔmarA) | promoter activity interaction Z-score (17.1 µg/ml, genetic background: Δrob) | promoter activity interaction Z-score (17.1 µg/ml, genetic background: ΔsoxS) | promoter activity interaction Z-score (34.3 µg/ml, genetic background: wild type) | promoter activity interaction Z-score (34.3 µg/ml, genetic background: ΔmarA) | promoter activity interaction Z-score (34.3 µg/ml, genetic background: Δrob) | promoter activity interaction Z-score (34.3 µg/ml, genetic background: ΔsoxS) | promoter activity interaction Z-score (68.6 µg/ml, genetic background: wild type) | promoter activity interaction Z-score (68.6 µg/ml, genetic background: ΔmarA) | promoter activity interaction Z-score (68.6 µg/ml, genetic background: Δrob) | promoter activity interaction Z-score (68.6 µg/ml, genetic background: ΔsoxS) | promoter activity interaction Z-score (11.4 µg/ml, genetic background: wild type) | promoter activity interaction Z-score (11.4 µg/ml, genetic background: ΔmarA) | promoter activity interaction Z-score (11.4 µg/ml, genetic background: Δrob) | promoter activity interaction Z-score (11.4 µg/ml, genetic background: ΔsoxS) | promoter activity interaction Z-score (22.8 µg/ml, genetic background: wild type) | promoter activity interaction Z-score (22.8 µg/ml, genetic background: ΔmarA) | promoter activity interaction Z-score (22.8 µg/ml, genetic background: Δrob) | promoter activity interaction Z-score (22.8 µg/ml, genetic background: ΔsoxS) | promoter activity interaction Z-score (45.5 µg/ml, genetic background: wild type) | promoter activity interaction Z-score (45.5 µg/ml, genetic background: ΔmarA) | promoter activity interaction Z-score (45.5 µg/ml, genetic background: Δrob) | promoter activity interaction Z-score (45.5 µg/ml, genetic background: ΔsoxS) | promoter activity interaction Z-score (91.1 µg/ml, genetic background: wild type) | promoter activity interaction Z-score (91.1 µg/ml, genetic background: ΔmarA) | promoter activity interaction Z-score (91.1 µg/ml, genetic background: Δrob) | promoter activity interaction Z-score (91.1 µg/ml, genetic background: ΔsoxS)
Nc1ccc(C(=O)O)cc1 [4-Aminobenzoic acid] | 0.0884 ± 0.35 | 0.463 ± 0.36 | 0.185 ± 0.28 | 0.0813 ± 0.12 | 0.277 ± 0.097 | 0.444 ± 0.14 | 0.444 ± 0.27 | -0.00694 ± 0.024 | 0.29 ± 0.32 | -0.226 ± 0.0094 | -0.189 ± 0.33 | 0.117 ± 0.0092 | 0.174 ± 0.024 | 1.1 ± 0.03 | 0.919 ± 0.45 | 0.753 ± 0.38 | – | – | – | – | – | – | – | – | – | – | – | – | – | – | – | –
Cn1c(=O)[nH]c2[nH]c(=O)[nH]c2c1=O [1-Methyluric acid] | – | – | – | – | – | – | – | – | – | – | – | – | – | – | – | – | 0.0849 ± 0.054 | -0.0996 ± 0.1 | -0.0237 ± 0.035 | -0.145 ± 0.068 | -0.0689 ± 0.41 | -0.0515 ± 0.28 | -0.217 ± 0.19 | -0.242 ± 0.1 | -0.206 ± 0.59 | -0.417 ± 0.023 | -0.419 ± 0.29 | -0.415 ± 0.043 | -0.367 ± 0.052 | 0.16 ± 0.19 | -0.423 ± 0.058 | -0.211 ± 0.17
